Measured values taken from PubChem BioAssay (Tox21).
“And” between values parts separate entries of the source, which are not always exact repeats. Identical values can stand only once. Records with an inconclusive call do not appear. Where a call stands in place of a potency, no number is given. A number with no mark means an inactive call. The source made the active and inactive calls. The call rests on the fitted dose curve; in most records, active means well fitted cell-killing curve with a large enough effect in the repeat runs; inconclusive means weak or mixed curves, or effect the other way; inactive means no such curve, though single readings can be large or run the other way.

Test: qHTS assay to identify small molecule agonists of the RXR signaling pathway - cell viability counter screen (AID 1159529); further: nearly all actives have a fitted effect of over 50% in size
Details: RXR-alpha-bla HEK293T viability, CellTiter-Glo, 16 h; series mostly up to 76.8 µM
Method in brief: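 Luminescence from CellTiter-Glo (30 min, RT) measured viability in the same wells as the beta-lactamase reporter readout. Cells: GeneBLAzer RXR-alpha HEK 293T, 2% charcoal-stripped FBS. Compound exposure 16 hr, 37 C.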
Potency means the concentration at half of the fitted maximal effect.

| Compound | Potency | activity change, negative = cytotoxicity |
| --- | --- | --- |
| CC(=O)CC(=O)Nc1ccc2[nH]c(=O)[nH]c2c1 | inactive | – |
| CC(C)CCCCCCc1ccc(O)cc1 | 5.59 µM (active) and 38.9 µM (active) | – |
| COc1ccc(COC(C)=O)cc1 | inactive | – |
| CCc1ccc(C(c2ccc(CC)cc2)C(Cl)Cl)cc1 | 35.2 µM (active) | – |
| Cc1cccc2n[nH]nc12 | inactive | – |
| C=CC(=O)OCCCCCCCC | inactive | – |
| CCCCN(CCO)CCCC | inactive | – |
| CCCCC/C=C/CC1CC(=O)OC1=O (configuration not stated) | inactive | – |
| Nc1nc2ccccc2[nH]1 | inactive | – |
| O=C1Nc2ccccc2C1(c1ccc(O)cc1)c1ccc(O)cc1 | inactive | – |
| CC(=O)Nc1ccc(C(=O)CCl)cc1 | inactive | – |
| CCC[C@H](N[C@@H](C)C(=O)N1[C@H](C(=O)O)C[C@@H]2CCCC[C@@H]21)C(=O)OCC | inactive | – |
| CC1=CC(=O)c2ccccc2C1=O | 24.5 µM (active) and 21.3 µM (active) | – |
| O=C(OCc1ccccc1)c1ccc(O)cc1 | inactive | – |
| C=CS(=O)(=O)O | inactive | – |
| CCCCCCCCCCCCCCCCCl | – | 6.15% [at 15.8 µM] |
| O=Cc1ccc(Cl)cc1 | inactive | – |
| CCC(CO)(CO)COCC(CC)(CO)CO | inactive | – |
| CCCC(=O)c1ccccc1 | inactive | – |

| Compound | Potency | activity change, negative = cytotoxicity |
| --- | --- | --- |
| c1ccc2cc3c(ccc4ccccc43)cc2c1 | inactive | – |
| CCOc1ccc2c(c1)C(C)=CC(C)(C)N2 | inactive | – |
| Cc1cccc(O)c1C | inactive | – |
| C#CC(C)(CC)OC(=O)c1ccccc1C(=O)O (configuration not stated) | inactive | – |
| CC1=C(C=O)C(C)(C)CC=C1 | inactive | – |
| CO[Si](OC)(OC)c1ccccc1 | inactive | – |
| CC(C)(C)NCC(O)COc1ccccc1OCC1CCCO1 (configuration not stated) | inactive | – |
| Cc1ccc(S(=O)(=O)Oc2ccc(N=Nc3ccc(-c4ccc(N=Nc5c(O)ccc6cc(S(=O)(=O)O)cc(S(=O)(=O)O)c56)c(C)c4)cc3C)cc2)cc1 | inactive | – |
| CCN(CC)C(=O)Nc1ccc(OCC(O)CNC(C)(C)C)c(C(C)=O)c1 (configuration not stated) | inactive | – |
| OCC(CO)N[C@H]1C[C@](O)(CO)[C@@H](O)[C@H](O)[C@H]1O | inactive | – |
| CCC(C)(Oc1ccc(C2(c3ccc(OC(C)(CC)C(=O)O)cc3)CCCCC2)cc1)C(=O)O (configuration not stated) | inactive | – |
| CC(C)(C)c1ccccc1 | inactive | – |
| O=C(O)c1cccc(C(=O)O)c1 | inactive | – |
| C/C=C/c1ccc(OCC)c(O)c1 | inactive | – |
| O=C(O)Cn1cnnn1 | inactive | – |
| CCc1cc(C(C)(C)C)c(O)c(C(C)(C)C)c1 | inactive | – |
| O=C(O)c1cn(-c2ccc(F)cc2)c2cc(N3CCNCC3)c(F)cc2c1=O | inactive | – |
| O=C(O)CCc1ccccc1 | inactive | – |
